Most compounds without a hit are left out; they make up all but 7.9% or so of the library.
NOMO-1 viab = NOMO-1 AML cell viability reduction, primary screen, STK33 inhibitor project, CellTiter-Glo luminescence. AID 2330, 2010. inhibition, % (concentration not given with the values). NOMO-1 AML viability, 72 h. hit rate 7.5% among 37,000; in the data active = inhibition above about 80%; inconclusive = no clear call, values can overlap the other calls
Shh pathway inh = Hedgehog pathway signaling inhibitors, primary screen, luminescence, Shh-LIGHT2 cells, Gli-luciferase; Shh-LIGHT2 Gli-luciferase reporter, 30 h; inhibition, % (no concentration beside the values); hit rate 2.1% among 22,000; AID 2313, 2010;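 active = mean inhibition across valid replicates above about 65%, limit read from the data; inconclusive = mean under the limit, yet half or more replicates past it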;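 note: pathway switched on by Shh-conditioned medium diluted 1 in 25 in low serum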
MITF inhib = inhibitors of MITF, primary screen, MITF inhibitor project, cell-based, luminescence; TRPM1 promoter luciferase, 24 h; AID 2240, 2010; inhibition, % (no concentration beside the values); hit rate 0.28% among 37,000; in the data active = inhibition above about 85%; inconclusive = no clear call, values can overlap the other calls; inactive = below about 68%;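 note: human melanocyte line stably carrying TRPM1 promoter luciferase reporter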
Numbers without * were called inactive.

What do the screens show for `O=C(CSc1nc(-c2ccccc2)cc(C(F)(F)F)n1)Nc1ccc(F)cc1`?
NOMO-1 viab: 34; MITF inhib: 11

Results for C[C@@H]1CN([C@H](C)CO)C(=O)c2cccc(NC(=O)Nc3ccc(C(F)(F)F)cc3)c2O[C@H]1CN(C)CC1CC1 ?
NOMO-1 viab: 84*; Shh pathway inh: -42; MITF inhib: 26

Results for CCn1c(SCC(=O)c2ccc(OC)cc2)nnc1-c1ccccc1Cl ?
NOMO-1 viab: 24; MITF inhib: -11

How did COc1ccc2c(c1)c(=O)oc1cc(OC(C)C)ccc12 do in these assays?
NOMO-1 viab: 35; Shh pathway inh: -150; MITF inhib: 9

What do the screens show for `Cc1oc2c(c1C(=O)NCc1ccccc1)C(=O)c1ccccc1C2=O`?
NOMO-1 viab: 140*; Shh pathway inh: 93*; MITF inhib: 58

Results for Cc1ccc2c(c1)C(=O)C1(O)CCN(c3ccccc3)C1=N2 (stereo not given) ?
NOMO-1 viab: 109*; Shh pathway inh: -254; MITF inhib: 13

Results for C[C@@H]1CN([C@H](C)CO)C(=O)c2cccc(NC(=O)C3CC3)c2O[C@@H]1CN(C)Cc1ccc(Cl)c(Cl)c1 ?
NOMO-1 viab: 33; Shh pathway inh: 78*; MITF inhib: -3

Results for COc1ccc(OC)c(S(=O)(=O)Nc2ccc(O)c(Sc3nc4ccccc4s3)c2)c1 ?
NOMO-1 viab: 11; MITF inhib: 60

Results for C[C@H](CO)N1C[C@H](C)[C@H](CN(C)Cc2ccc(C(=O)Nc3ccccc3N)cc2)Oc2ccc(N(C)C)cc2CC1=O ?
NOMO-1 viab: 141*; MITF inhib: 37

Results for C[C@H](CO)N1C[C@H](C)[C@H](CN(C)Cc2ccc(C(F)(F)F)cc2)Oc2ccc(NC(=O)Nc3ccc(F)cc3)cc2C1=O ?
NOMO-1 viab: 33; MITF inhib: 22

How did C[C@@H]1CN([C@H](C)CO)C(=O)Cc2cc(NS(=O)(=O)c3cccs3)ccc2O[C@@H]1CN(C)Cc1ccc(C(=O)Nc2ccccc2N)cc1 do in these assays?
NOMO-1 viab: 116*; MITF inhib: 7

What do the screens show for `C[C@@H]1CN([C@H](C)CO)C(=O)Cc2cc(NC(=O)Cc3ccccc3)ccc2O[C@H]1CN(C)Cc1ccc(C(=O)Nc2ccccc2N)cc1`?
NOMO-1 viab: 28; MITF inhib: -13

Results for CSc1ccccc1NC(=O)C(C)n1nc([N+](=O)[O-])c(Br)c1C (stereo not given) ?
NOMO-1 viab: 37; MITF inhib: 16

What do the screens show for `Cc1ccc(S(=O)(=O)Nc2cccc3c2O[C@H](CN(C)S(=O)(=O)c2cccs2)[C@@H](C)CN([C@H](C)CO)C3=O)cc1`?
NOMO-1 viab: 17; Shh pathway inh: -13; MITF inhib: -10

How did CC(C)NC(=O)Nc1cccc2c1O[C@@H](CN(C)S(=O)(=O)c1ccc(Cl)cc1)[C@@H](C)CN([C@H](C)CO)C2=O do in these assays?
NOMO-1 viab: 26; Shh pathway inh: 102*; MITF inhib: -2

How did C[C@@H]1CN([C@@H](C)CO)C(=O)c2cccc(NC(=O)c3ccc(-c4nccs4)cc3)c2O[C@@H]1CN(C)S(=O)(=O)c1cn(C)cn1 do in these assays?
NOMO-1 viab: -11; Shh pathway inh: -44; MITF inhib: -7

What do the screens show for `O=C1CSC(=S)N1CCc1ccc(Cl)cc1`?
NOMO-1 viab: 113*; Shh pathway inh: 6; MITF inhib: 9

What do the screens show for `Cc1ccc(NC(=O)COc2ccccc2)c(NC(=O)c2ccc(Cl)cc2)c1`?
NOMO-1 viab: 12; MITF inhib: -21

How did COc1ccc(CN(C)C[C@H]2OCCCC[C@@H](C)Oc3ccc(NC(=O)Nc4ccc(OC)cc4)cc3C(=O)N([C@H](C)CO)C[C@@H]2C)cc1 do in these assays?
NOMO-1 viab: 8; Shh pathway inh: 46; MITF inhib: -13

How did C[C@H](CO)N1C[C@H](C)[C@H](CN(C)Cc2ccccc2)Oc2ccc(NC(=O)Nc3ccc(C(F)(F)F)cc3)cc2CC1=O do in these assays?
NOMO-1 viab: inconclusive; Shh pathway inh: 7; MITF inhib: -1

Results for NC(=O)c1c(NC(=O)C2CC(=O)OC23CCCCC3)sc2c1CCCCC2 (stereo not given) ?
NOMO-1 viab: 8; MITF inhib: -3
